Experimental data from ChEMBL document CHEMBL1201862, “PubChem BioAssay data set” (2004).
In all, about 310,000 compounds went through this assay and about 1,900 (0.61%) were called active. Roughly 8% stayed inconclusive and do not appear here. No cut-off for these calls is given here. The full list was thinned out, with actives kept by preference.

assay: qHTS for Stage-Specific Inhibitors of Vaccinia Orthopoxvirus: mCherry Reporter Primary qHTS.; format: functional; conditions: read-out: Potency

Row | SMILES | AC50
1 | C[C@H]1O[C@@H](O[C@H]2[C@@H](O)C[C@H](O[C@H]3[C@@H](O)C[C@H](O[C@H]4CC[C@@]5(C)[C@H](CC[C@@H]6[C@@H]5CC[C@]5(C)[C@@H](C7=CC(=O)OC7)[C@@H](O)C[C@]65O)C4)O[C@@H]3C)O[C@@H]2C)C[C@H](O)[C@@H]1O [GITOXIN] | 355 µM (active)
2 | Cc1cccc2c1N(CCCCI)C=S2C (stereo not drawn) | 4.47 µM (active)
3 | CN(C)C(=O)CCc1ccc2c3c([nH]c2c1)[C@]1(C)[C@@H](C(=O)N2CCCCC2)C[C@H](CC(=O)NCCN2CCOCC2)C(=O)N1CC3 | 316 µM (active)
